40 compounds from PubChem BioAssay (NCATS) can be followed below.

Structures are written as SMILES. Results filed as inconclusive are left out. A number with no mark means an inactive call. Activity calls are given as the source filed them. The call rests on the fitted dose curve; tested in HEK293 reporter line.
Further: nearly all actives have a fitted effect of over 80% in size.
On the % scale 0 is the no-effect control and ±100 the full control effect.

A short description of the first test: qHTS for Inhibitors of the Functional Ribonucleoprotein Complex (vRNP) of Lassa (LASV) Arenavirus: Viability assay - alamar blue signal for LASV Primary Screen (AID 1347083). Conditions: cell viability, alamar blue fluorescence (LASV minigenome counter-screen); series mostly up to 57.5 µM; activity change, negative = reduced viability: at the top concentration. In general terms: In qHTS, concentration-response curves come from the screen itself.
As for `COc1cc2c(c3oc(-c4ccccc4)cc(=O)c13)C=CC(C)(C)O2`, the “activity change, negative = reduced viability” value was -16.8%. For `CC(C)(O)C1CC[C@@]2(C)C3CCC4[C@@]5(C)CCCC(C)(C)C5C(O)C[C@]4(C)[C@]3(C)CC[C@@H]12` (some centres not stated), the “activity change, negative = reduced viability” value was 2.73%. Turning to `CC1(C)CCC[C@@]2(C)CC=C(C(=O)O)[C@@H]3C[C@]312`, the “activity change, negative = reduced viability” value is -9.26%. As for `CC(C)(O)Cc1ccccc1`, the “activity change, negative = reduced viability” value is -0.235% [at 115 µM]. `CO[C@H]1C=CO[C@@]2(C)Oc3c(C)c(O)c4c(O)c(c5c(c4c3C2=O)NC2(CCN(CC(C)C)CC2)N=5)=NC(=O)C(C)=CC=C[C@H](C)[C@H](O)[C@@H](C)[C@@H](O)[C@@H](C)[C@H](OC(C)=O)[C@H]1C`: the “activity change, negative = reduced viability” value is -4.55%. For `CC(=O)Oc1ccc2c(C)cc(=O)oc2c1`, the “activity change, negative = reduced viability” value is -21.2%. For `CC1CC[C@@]2(OC1)O[C@H]1CC3[C@@H]4C[C@@H](O)[C@@]5(O)C[C@@H](O)[C@H](O)C[C@]5(C)[C@H]4CC[C@]3(C)[C@H]1[C@@H]2C` (some centres not stated), the “activity change, negative = reduced viability” value was 14.9%. The same measure, in the same setting: for `CCCCCOC(=O)CCC` the value was 8.79% [at 115 µM]; for `O=C1O[C@@H](c2ccc(O)cc2)Cc2cccc(O)c21`, 15.2%. Same read-out and setting: for `C/C=C/c1cc(OC)c2c(c1)[C@H](C)[C@@H](c1ccc(O)c(OC)c1)O2` the value was 5.39%. `c1ccc(-c2ccc3ccccc3n2)cc1`: the “activity change, negative = reduced viability” value was 4.77%.

As for `CCCC1CCOC(C)S1` (configuration not stated), the “activity change, negative = reduced viability” value is 32.2% [at 115 µM]. Turning to `CC12CCC(=O)C=C1CCC1C2C(O)CC2(C)C(O)CCC12` (configuration not stated), the “activity change, negative = reduced viability” value is 3.49%. For the compound `COc1ccc(-c2oc3ccccc3c(=O)c2O)cc1`, the “activity change, negative = reduced viability” value is -4.09%. Turning to `CCCCCCCOC(C)=O`, the “activity change, negative = reduced viability” value is 3.15% [at 115 µM]. For the compound `CC(=O)OC1c2c(ccc3ccc(=O)oc23)OC(C)(C)C1OC(=O)CC(C)C` (configuration not stated), the “activity change, negative = reduced viability” value is 0.148%. For the compound `CC1(C)C2=CCCC(C)(C)[C@]23CC[C@H]1C3`, the “activity change, negative = reduced viability” value is -14.6% [at 115 µM].

With `CC1CC2CCCC(O)=C2C(=O)O1` (configuration not stated), the “activity change, negative = reduced viability” value was 4.66%.

As to `O=C(c1ccccc1)N1CCCCC1`, the “activity change, negative = reduced viability” value is 3.51%. For the compound `CC1(C)O[C@@H]2C[C@@H]3[C@H]4C[C@@H](F)C5=CC(=O)C=C[C@]5(C)[C@@]4(F)[C@@H](O)C[C@]3(C)[C@]2(C(=O)CO)O1`, the “activity change, negative = reduced viability” value was -0.291%.

Turning to `CC/C=C\CCCCO`, the “activity change, negative = reduced viability” value is 3.8% [at 115 µM]. For `CCCCCCCCCCCCCCCCCCOS(=O)(=O)O`, the “activity change, negative = reduced viability” value was 0.615% [at 115 µM].

Another test in a line: qHTS for Inhibitors of the Functional Ribonucleoprotein Complex (vRNP) of Lymphocytic Choriomeningitis Arenaviruses (LCMV): Viability assay - alamar blue signal for LCMV Primary Screen (AID 1347085). Further: potency means the concentration at half of the fitted maximal effect. The settings on record: alamar blue viability counter-screen, LCMV vRNP screen cells; series mostly up to 57.5 µM; activity change, negative = lower viability: at the top concentration.
Consider `C=C1C(=O)OC2C1C(OC(=O)C(C)=CC)CC(=C)C1C(O)C3OC3(C)C21O` (configuration not stated), for which the “activity change, negative = lower viability” value was -11.2%. As for `CC/C=C\CC1=C(C)CCC1=O`, the “activity change, negative = lower viability” value is 20.7% [at 115 µM]. The same measure, in the same setting: for `COC(=O)c1cc2c([nH]c3ccccc32)c(C)n1` the value was -20.1%; for `O=C1c2cc(CO)cc(O)c2C(=O)c2c(O[C@@H]3OC(CO)[C@@H](O)[C@@H](O)[C@@H]3O)cccc21` (some centres not stated), -5.3%.

Consider `Cc1coc2c1C(=O)C(=O)c1c-2ccc2c(C)cccc12`, for which the “activity change, negative = lower viability” value is 5.76%. Regarding `CCNC(=O)CCCC=CC[C@@H]1[C@H](C=CC(O)CCc2ccccc2)[C@@H](O)C[C@@H]1O` (some centres not stated), the “activity change, negative = lower viability” value is 2.88%. Same read-out and setting: for `CC1(C)CC(=O)c2cc(O)ccc2O1` the value was 0.127%. With `CC(=O)OC[C@]1(OC(C)=O)C[C@@]23CC[C@H]4[C@@](C)(CCC[C@@]4(C)C(=O)O)[C@@H]2CC[C@@H]1C3`, the “activity change, negative = lower viability” value is 15.7%. As to `COC(=O)/C=C\C(=O)O`, the “activity change, negative = lower viability” value was 10.9% [at 115 µM].

Consider `CC(C)CCCC(=O)O`, for which the “activity change, negative = lower viability” value is 9.02% [at 115 µM]. As to `C[C@@H](O)CCC[C@H](O)/C=C/[C@H]1[C@H](O)CC(=O)[C@@H]1C/C=C\CCCC(=O)O`, the activity change, negative = lower viability was -144% [at 5.82 µM]. With `C=C(C)C(COc1c2occc2cc2ccc(=O)oc12)OC(C)(C)C(O)COc1c2occc2cc2ccc(=O)oc12` (configuration not stated), the “activity change, negative = lower viability” value was 8.2%. Same read-out and setting: for `CC/C=C\CCOC(C)OCC` (configuration not stated) the value was 22.5% [at 115 µM].

For the compound `NCCC(=O)c1ccccc1N`, the “activity change, negative = lower viability” value is 6.43%. Same read-out and setting: for `COc1cc(=O)n(C)c2c(O)cccc12` the value was -1%. Regarding `CC(C)=CCOc1c2ccoc2c(OCC=C(C)C)c2oc(=O)ccc12`, the “activity change, negative = lower viability” value is 2.32%. Take `CCNC(=O)Nc1ccc(-c2nc3c(c(N4CCOC[C@H]4C)n2)CCN(C2COC2)C3)cc1`: the Potency was 3.06 µM (active). As to `CC(=NNC(=S)N1CCC1)c1ccccn1`, the Potency is 0.0385 µM (active). As for `COc1cc2c(c3oc(-c4ccccc4)cc(=O)c13)C=CC(C)(C)O2`, the “activity change, negative = lower viability” value was 11.3%. On to `CC(C)(O)C1CC[C@@]2(C)C3CCC4[C@@]5(C)CCCC(C)(C)C5C(O)C[C@]4(C)[C@]3(C)CC[C@@H]12` (some centres not stated), for which the “activity change, negative = lower viability” value is 12.2%. As to `CC1(C)CCC[C@@]2(C)CC=C(C(=O)O)[C@@H]3C[C@]312`, the “activity change, negative = lower viability” value is 7.63%. Consider `CC(C)(O)Cc1ccccc1`, for which the “activity change, negative = lower viability” value was 2.91% [at 115 µM].

For `CO[C@H]1C=CO[C@@]2(C)Oc3c(C)c(O)c4c(O)c(c5c(c4c3C2=O)NC2(CCN(CC(C)C)CC2)N=5)=NC(=O)C(C)=CC=C[C@H](C)[C@H](O)[C@@H](C)[C@@H](O)[C@@H](C)[C@H](OC(C)=O)[C@H]1C`, the “activity change, negative = lower viability” value was 3.63%. With `CC(=O)Oc1ccc2c(C)cc(=O)oc2c1`, the “activity change, negative = lower viability” value was -7.2%. With `CC1CC[C@@]2(OC1)O[C@H]1CC3[C@@H]4C[C@@H](O)[C@@]5(O)C[C@@H](O)[C@H](O)C[C@]5(C)[C@H]4CC[C@]3(C)[C@H]1[C@@H]2C` (some centres not stated), the “activity change, negative = lower viability” value was -1.16%. As for `CCCCCOC(=O)CCC`, the “activity change, negative = lower viability” value is 4.55% [at 115 µM]. For the compound `O=C1O[C@@H](c2ccc(O)cc2)Cc2cccc(O)c21`, the “activity change, negative = lower viability” value is 12.7%. Take `C/C=C/c1cc(OC)c2c(c1)[C@H](C)[C@@H](c1ccc(O)c(OC)c1)O2`: the “activity change, negative = lower viability” value is 10.4%. The same measure, in the same setting: for `c1ccc(-c2ccc3ccccc3n2)cc1` the value was 4.77%; for `CCCC1CCOC(C)S1` (configuration not stated), 31.6% [at 115 µM].

In the case of `CC12CCC(=O)C=C1CCC1C2C(O)CC2(C)C(O)CCC12` (configuration not stated), the “activity change, negative = lower viability” value was 2.12%. Take `COc1ccc(-c2oc3ccccc3c(=O)c2O)cc1`: the “activity change, negative = lower viability” value is 3.47%. Still for that read-out and setting: for `CCCCCCCOC(C)=O` the value was 7.88% [at 115 µM]; for `CC(=O)OC1c2c(ccc3ccc(=O)oc23)OC(C)(C)C1OC(=O)CC(C)C` (configuration not stated), 1.87%; for `CC1(C)C2=CCCC(C)(C)[C@]23CC[C@H]1C3`, 9.58% [at 115 µM]. Consider `CC1CC2CCCC(O)=C2C(=O)O1` (configuration not stated), for which the “activity change, negative = lower viability” value was -0.347%. With `O=C(c1ccccc1)N1CCCCC1`, the “activity change, negative = lower viability” value was 8.43%. For `CC1(C)O[C@@H]2C[C@@H]3[C@H]4C[C@@H](F)C5=CC(=O)C=C[C@]5(C)[C@@]4(F)[C@@H](O)C[C@]3(C)[C@]2(C(=O)CO)O1`, the “activity change, negative = lower viability” value is -4.05%. As to `CC/C=C\CCCCO`, the “activity change, negative = lower viability” value was 10.1% [at 115 µM]. Still for that read-out and setting: for `CCCCCCCCCCCCCCCCCCOS(=O)(=O)O` the value was 11.8% [at 115 µM].
